From the OligoGym collection

These sequences were tested against GLA (assay: pooled miR-30 sensor sort-seq; sequence = guide strand). Conditions: shRNA.
Also: reference of the scale not given here.

| Sequence | sensor-assay potency score (higher = more potent) |
| --- | --- |
| TAGACATGAATAAAGGAGCAGC | -0.359 |
| AACATCAACAATTCTCTCCTGG | 0.959 |
| TTACTTGCTGATTCCAGCTGAG | 0.0513 |
| TTTTATTTCCAACATCTGCATA | -1.26 |
| TTATGTGACTTCTTAACCTTGA | 0.747 |
| ATACTCTTTATACTTTTCCAGG | -1.52 |

Each sequence was assayed against GLCE in the same assay as above. Conditions: shRNA.

| Sequence | sensor-assay potency score (higher = more potent) |
| --- | --- |
| TTTAACATCAAAGTGAACTCAA | 0.589 |
| TTACTAGCCAATCACTAGCAGC | -1.01 |
| TTATTTTGAACATCGGCACTGG | 0.23 |
| TTGCATATAGTATTTGATCTAA | -0.789 |
| TCAAACTTGACCTTCATCCAGA | -0.0575 |
| TAAAAAGTTGAACACAGTCTGC | -0.82 |
| TAACATATGGTATATAACCCAC | -0.994 |
| TTTGTTAACAGATAGGCCCTGA | 0.615 |
| TAACATGTGCACATTGTGCTTA | 0.792 |
| TACCATACTGTTATCATCGAGT | 0.0428 |
| TTACCTTTTGCAATCAACCTAA | 0.22 |
| TAAAAGGTCAAACTTGACCTTC | -0.602 |

These sequences were tested against GLI3 in the same assay as above. Conditions: shRNA.

| Sequence | sensor-assay potency score (higher = more potent) |
| --- | --- |
| TTGTGTCACTGAGCTGTCCTGA | -0.401 |
| TTTTTCTTTTCAGTGGTCGTGG | 0.0526 |
| TATACTACCTCCATCGGTCAGA | -0.385 |
| TTGAGAATCGTGACCAAGGAGT | -0.494 |
| TTGATCTTGGACCTCTTGTTGT | -0.765 |
| TTGTCGGCTTAGGATCTGCTGA | -0.967 |
| TCTGATGATAGTATTCTGCTGG | 0.381 |
| TTTCGTGTCTTGCTGACTGAAG | -0.362 |
| TTTGAGTGTAACAATACTGATT | -0.904 |
| TTTGGTCATAGAACTGACCAGA | -0.608 |

What follows are sequences tested against GLIPR2 in the same assay as above. Conditions: shRNA.

| Sequence | sensor-assay potency score (higher = more potent) |
| --- | --- |
| TGCTTGAGGATCCTCGTGCTGG | -0.832 |
| TTCTTGCAGAGCTTCAGTGGGG | -0.474 |
| TTATAGTTCTTGATTTCACTGT | 0.709 |
| ATAGTTCTTGATTTCACTGTAC | 0.205 |
| TTCTTCCATACCATGGCCGTGA | -1.01 |
| TTTCCTGTCTGATCATAGGATG | -0.835 |
| TATCTGGCCACCACAAAGGAGG | -1.73 |
| TTGACAACATTCCCCGCTGGGA | -0.899 |
| TCATTGACAACATTCCCCGCTG | -0.0819 |
| TTCTTGATTTCACTGTACCATC | -1.16 |
| ATCTTCTTGGTGTTCTTCCATA | -1.63 |
| TATAGTTCTTGATTTCACTGTA | 0.562 |
